BAZ2B inh: BAZ2B (human) inhibition | AID 504333 | Potency, µM (highest dose often 114 µM), hits mostly inhibitors | hit rate 4.4% among 360,000 | AlphaScreen BAZ2B-H3K14Ac peptide displacement | Q9UIF8; also: nearly all actives have a fitted effect of over 60% in size
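AlphaScreen displacement of biotin-H3(5-23)K14Ac peptide (50 nM final) from BAZ2B (50 nM final) in PBS pH 7.4, 0.01% Tween-20; complex preformed 30 min RT, then compounds (top 110 uM) 30 min RT, beads 20 min dark.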
GLS inh: blocks human kidney-isoform glutaminase activity; hit rate 0.21% among 410,000; GLS enzymatic activity, qHTS titration; O94925; AID 624170; Potency, µM (highest dose often 45.5 µM), hits mostly inhibitors
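Coupled fluorescence readout: glutamate oxidase/HRP/Amplex Red detect glutamate formed by hKGA from L-glutamine (1 mM solution added). Buffer 45 mM KH2PO4 pH 8.2, 0.02% Tween-20; reads at t0 and 30 min RT.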
G9a block: inhibitors of human histone lysine methyltransferase G9a; AID 504332; Q96KQ7; G9a H3K9 monomethylation, AlphaScreen, 2 h; hit rate 8.8% among 350,000; Potency, µM (doses to about 102 µM), most hits filed as inhibitors; also: nearly all actives have a fitted effect of over 75% in size
Target sequence (Q96KQ7 913-1193 limits assumed): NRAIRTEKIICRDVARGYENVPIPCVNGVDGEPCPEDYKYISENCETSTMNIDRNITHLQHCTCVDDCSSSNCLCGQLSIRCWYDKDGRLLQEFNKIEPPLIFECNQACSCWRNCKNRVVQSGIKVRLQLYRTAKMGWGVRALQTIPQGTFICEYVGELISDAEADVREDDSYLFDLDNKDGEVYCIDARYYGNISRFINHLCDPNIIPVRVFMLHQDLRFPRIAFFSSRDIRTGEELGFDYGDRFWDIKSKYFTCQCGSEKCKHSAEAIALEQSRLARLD
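AlphaScreen read-out: biotin-H3K9 peptide (500 nM) methylation by 20 nM enzyme with 20 uM SAM, 2 h at room temperature after 15 min compound preincubation; anti-monomethyl H3K9 antibody plus donor/acceptor beads, 10 min dark.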
JMJD2A Tudor inh: JMJD2A Tudor domain (human) inhibition; Potency, µM (highest dose often 114 µM), hits mostly inhibitors; O75164; AlphaScreen JMJD2A-Tudor / H3K4me3 peptide binding; hit rate 4.4% among 390,000; also: nearly all actives have a fitted effect of over 50% in size
HP1b binding inh: inhibitors of HP1-beta chromodomain binding to methylated histone tails. AID 540317. hit rate 0.56% among 390,000. AlphaScreen HP1-beta / biotin-H3K9me3 peptide binding. P83916. Potency, µM (doses to about 114 µM), hits mostly inhibitors; also: nearly all actives have a fitted effect of over 70% in size
Target sequence (P83916 whole entry, looked up): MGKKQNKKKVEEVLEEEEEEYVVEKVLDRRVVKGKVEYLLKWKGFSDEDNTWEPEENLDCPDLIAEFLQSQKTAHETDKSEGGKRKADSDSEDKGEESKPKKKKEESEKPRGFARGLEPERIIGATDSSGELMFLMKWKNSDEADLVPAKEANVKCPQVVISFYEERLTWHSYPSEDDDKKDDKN
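HP1-beta protein (50 nM final) preincubated 30 min at room temperature with biotinylated H3(1-18)K9me3 peptide (50 nM) in PBS pH 7.4, 0.01% Tween-20, then compound added for 30 min. AlphaScreen streptavidin donor/nickel chelate acceptor beads (10 ug/mL final), 30 min dark, luminescence read.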
Numbers stand for hits; 0 = inactive; ? = inconclusive; - = no result given; [ ] = another dose, or the depositor's remark. This is a sample that favours compounds with a hit; in the whole collection about 10% have one here. Calls follow the shape of the dose curve; as a rule, active = well fitted curve in the direction sought with a large enough effect; inconclusive = small, poorly fitted or top-dose-only effect, or another doubt; inactive = no such curve, though single readings can be large; an effect the other way counts as inactive or inconclusive.

SMILES	BAZ2B inh	GLS inh	G9a block	JMJD2A Tudor inh	HP1b binding inh
CC(C(=O)NCc1ccc(Cl)cc1)n1cccc1C(=O)c1ccccc1 (centres undefined)	0	0	0	0	0
CC(=O)c1ccc(NC(=O)C(C)n2nc(-c3ccccc3)ccc2=O)cc1 (centres undefined)	0	0	0	0	0
O=C(CCS(=O)(=O)c1cccc2nsnc12)NC1CCCCC1	0	0	22µM	0	0
O=C(Nc1ccccc1N1CCCC1)C1CCN(C(=O)c2ccc(F)cc2)CC1	0	0	50µM	0	0
COc1ccc(OCc2ccc(/C=N\NC(=O)c3sccc3C)o2)cc1	0	0	39.8µM	0	0
COc1cc(CN2C[C@@H](CO)O[C@@H](n3cnc4c(Nc5ccccc5)ncnc43)C2)cc(OC)c1OC	-	0	-	-	-
N#CC1(NC(=O)COc2ccccc2[N+](=O)[O-])CCCCC1	0	0	18µM	20µM	?
CCc1nc2ccc(C(=O)NCCc3ccccn3)cn2c1N(C)CCC(C)C	-	0	-	-	-
O=C(O)c1ccc(S(=O)(=O)c2ccc([N+](=O)[O-])cc2[N+](=O)[O-])cc1	0	0	25µM	0	0
CCc1ccc(O)c(C(=O)c2cnc3cc(-c4ccc(C)cc4)nn3c2)c1	0	0	0	0	0
CC(=O)Nc1ccc(S(=O)(=O)Oc2cccc(/C=N/N=C3/NC(=O)C(CC(=O)O)S3)c2)cc1 (centres undefined)	56µM	0	?	0	0
Cc1ccc(NC(=O)CCCCCN2C(=O)[C@@H]3Cc4ccccc4CN3C2=O)c(C)c1	0	0	0	0	0
CCC(C)N(C(=O)COC(=O)CSc1ccc([N+](=O)[O-])cc1)C1CCS(=O)(=O)C1 (centres undefined)	0	0	40µM	0	0
c1ccc(N/N=C(\Cc2nc3ccccc3[nH]2)c2ccccc2)cc1	?	0	1.4µM	?	0
COc1ccc(C(=O)NCC(=O)OCC(=O)c2cc(OC)c(OC)c(OC)c2)cc1OC	0	0	50µM	0	0
COc1cccc(C(=O)N2CCN(Cc3cc(Br)ccc3OC)CC2)c1	28.2µM	0	22.4µM	7.94µM	?
Cc1cc(S(=O)(=O)Nc2ncnc3sccc23)ccc1F	-	0	-	-	-
CC(/C=N/N1CCN(c2ccccn2)CC1)=C\c1ccccc1	0	0	?	0	0
C#CCOCCOCCOCCNc1nc(N2CCN(C(=O)CCCCCCCCCCNC(=O)[C@H](CCC(=O)O)n3cc(CCCCCN)nn3)CC2)nc(N2CCN(C(=O)CCCCCCCCCCNC(=O)[C@@H]([C@H](C)O)n3cc(C)nn3)CC2)n1	0	0	0[2.33 µM]	?	0
C=CCOC(=O)C1=C(C)NC(SC)=C(C#N)C1c1ccc(OCC)cc1 (centres undefined)	0	0	0	0	0
Cc1ccc(CN2CCNC(=O)C2CC(=O)O)o1 (centres undefined)	0	0	50µM	0	0
COc1cccc(-n2c(CN3CCN(c4cccc(C)c4)C(C)C3)nc3ccc([N+](=O)[O-])cc3c2=O)c1 (centres undefined)	0	0	0	?	0
O=C(NNC(=O)c1ccccc1-n1cccc1)c1cncc(Br)c1	-	0	-	0	0
Nc1ccn([C@@H]2O[C@H](CO)[C@@H](O)[C@H]2O)c(=O)n1	-	0	-	0	0
CCCNC(=S)N1CCC(NC(=O)C2CCCCC2)CC1	0	0	0[12.7 µM]	22µM	?
SMILES	BAZ2B inh	GLS inh	G9a block	JMJD2A Tudor inh	HP1b binding inh
Cc1ccc(N2C(=O)c3ccccc3C2Nc2ccccc2F)nc1 (centres undefined)	0	0	50µM	0	0
O=C(NC1CC1)C(=O)c1c[nH]c2ccccc12	?	0	-	0	0
Cc1cc(/C=N/Nc2nc(N3CCOCC3)nc(N3CCOCC3)n2)c(C)n1-c1ccccc1	-	0	0	?	?
CCCN(C(=O)COC(=O)c1[nH]c(C)c(C(=O)OC)c1C)c1c(N)n(Cc2ccccc2)c(=O)[nH]c1=O	0	0	?	0	0
COc1cccc(N2CCN(C(=O)C3CCN(C(=O)Nc4ccccc4)CC3)CC2)c1	-	0	-	-	-
Cc1ccc(S(=O)(=O)NNC(=O)c2cnn(-c3ccc(Cl)cc3)c2C(F)(F)F)cc1	0	?	56µM	0	0
Cc1c(CN2CCCCC2)c(O)n(CCCO)c(=O)c1C#N	0	0	44.7µM	0	0
COc1cc(/C=N/n2c(-c3n[nH]c4c3CCC4)n[nH]c2=S)ccc1O	0	0	?	3.2µM	?
Cc1ccc(CNC(=O)COC(=O)CSc2ccc(Br)cc2C)cc1	0	0	0	0	0
O=C(CN1C(=O)NC2(CCCC2)C1=O)OCC(=O)c1cccc(Cl)c1	0	0	50.1µM	0	0
CC(=O)Nc1sc(N/N=C/c2ccc(C)cc2)nc1-c1ccc(C)cc1	?	0	?	45µM	?
CC(=O)c1ccc(N2CC(C)(C)C2=O)cc1	0	0	0	0	0
CCN(CC)CC(C)CNC(=O)c1cc(-c2ccc(Br)s2)nc2ccccc12 (centres undefined)	0	0	?	0	0
Cc1ccc(Cl)cc1-n1ncc2c(N3CCN(Cc4ccccc4)CC3)ncnc21	0	0	0	0	0
O=C(NC(=S)Nc1ccc(S(=O)(=O)Nc2nccs2)cc1)c1ccccc1F	?	0	10µM	?	?
O=C(O)c1cc(N(Cc2ccccc2O)Cc2cc(O)ccc2O)ccc1O	-	-	2.2µM	-	-
COc1ccc(OC)c(NS(=O)(=O)Cc2ccccc2)c1	?	-	35µM	-	-
O=c1[nH]c2cc3c(cc2cc1CN(Cc1ccccc1)Cc1nnnn1Cc1ccco1)OCCO3	-	0	25.1µM	?	0
NC(=O)c1c(NC(=O)CSc2nnc(-c3ccco3)n2-c2ccccc2)sc2c1CCC2	50µM	0	?	?	?
Cc1cc(C(=O)COC(=O)CCc2nc3ccccc3s2)c(C)n1C	50µM	0	?	?	0
Cc1cccc(C)c1-n1nnnc1C(c1cc2ccccc2o1)N1CCN(C/C=C/c2ccccc2)CC1 (centres undefined)	-	0	-	-	-
Cc1cc(C)c2oc(C(=O)Nc3c(C)n(C)n(-c4ccccc4)c3=O)cc(=O)c2c1	0	0	0	0	0
COc1cc(C(=S)N2CCOCC2)ccc1OC(=O)c1cccc(C)c1	?	0	22.4µM	?	0
Cc1nnnn1/C(=C\c1ccccc1)C(=O)OCC(=O)Nc1ccc(Cl)cc1F	0	0	50µM	0	0
COc1ccc(C(C)=O)cc1COC(=O)CSCC(=O)Nc1ccc(C)cc1	79.4µM	0	0[0.501 µM]	0	0
SMILES	BAZ2B inh	GLS inh	G9a block	JMJD2A Tudor inh	HP1b binding inh
CCOC(=O)N1CCN(CC(=O)Nc2nccs2)CC1	-	0	-	-	-
CCOCC(O)COc1ccc(NC(=O)CC[S+](C)C)cc1 (centres undefined)	-	0	0[12.7 µM]	-	-
COc1ccccc1NC(=O)c1cc2ccccc2o/c1=N\O	79µM	0	14µM	?	0
N#Cc1c(-n2cccc2/C=N/O)sc2c1CCCC2	44.7µM	0	?	44.7µM	?
N/C(=N/OS(=O)(=O)c1ccc([N+](=O)[O-])cc1)c1ccncc1	0	0	10µM	0	0
Cc1nn2c(C)c(C(=O)NCC(C)c3ccccc3)cnc2c1-c1ccccc1 (centres undefined)	0	0	0	0	0
O=C(NCCS(=O)(=O)NCc1ccc2c(c1)OCO2)c1ccccc1	0	0	0	0	0
